PubChem BioAssay (NCATS)
“And” between values parts separate entries of the source, which are not always exact repeats. Equal values may be shown once. Results filed as inconclusive are left out. The source made the active and inactive calls. Calls come from the whole dose curve; as a rule, active = well fitted curve in the direction sought with a large enough effect; inconclusive = small, poorly fitted or top-dose-only effect, or another doubt; inactive = no such curve, though single readings can be large; an effect the other way counts as inactive or inconclusive.

Assays:
[1] = target: Cytochrome P450 2D6 (Homo sapiens) (UniProt P10635); assay: qHTS Assay for Inhibitors and Substrates of Cytochrome P450 2D6 (AID 891)
Summary of the method: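 Luminescent read-out of luciferin formed by 5 nM human CYP2D6 demethylating 30 uM Luciferin-ME EGE (Km level) over 60 min at room temperature after NADPH regeneration addition. Data normalized to full inhibition by 1.43 uM quinidine.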

CP260 = assay: qHTS profiling for inhibitors of Plasmodium falciparum proliferation (AID 504749); conditions: P. falciparum in erythrocytes, SYBR Green DNA, 72 h; series mostly up to 28.7 µM
Summary of the method: (§1)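 Fluorescence of SYBR Green-bound parasite DNA, read at 485/535 nm, served as the growth measure. Infected erythrocytes were cultured with compound 72 h; artemisinin (0.29 uM) and DMSO wells defined the normalization range.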

CP265 = assay: as above; conditions: P. falciparum in erythrocytes, SYBR Green DNA, 72 h; series mostly up to 12.8 µM
Summary of the method: as §1

CP268 = assay: as above; conditions: P. falciparum in erythrocytes, SYBR Green DNA, 72 h; series mostly up to 28.7 µM
Summary of the method: as §1

CP325 = assay: as above; conditions: P. falciparum in erythrocytes, SYBR Green DNA, 72 h; series mostly up to 28.7 µM
Summary of the method: as §1

CP335 = assay: as above; conditions: P. falciparum in erythrocytes, SYBR Green DNA, 72 h; series mostly up to 12.8 µM
Summary of the method: as §1

JCK = assay: as above; conditions: P. falciparum in erythrocytes, SYBR Green DNA, 72 h; series mostly up to 28.7 µM
Summary of the method: as §1

PC26 = assay: as above; conditions: P. falciparum in erythrocytes, SYBR Green DNA, 72 h; series mostly up to 28.7 µM
Summary of the method: as §1

SC27B = assay: as above; conditions: P. falciparum in erythrocytes, SYBR Green DNA, 72 h; series mostly up to 28.7 µM
Summary of the method: as §1

7G8 = assay: as above; conditions: P. falciparum in erythrocytes, SYBR Green DNA, 72 h; series mostly up to 12.8 µM
Summary of the method: as §1

CP215 = assay: as above; conditions: P. falciparum in erythrocytes, SYBR Green DNA, 72 h; series mostly up to 28.7 µM
Summary of the method: as §1

CP237 = assay: as above; conditions: P. falciparum in erythrocytes, SYBR Green DNA, 72 h; series mostly up to 28.7 µM
Summary of the method: as §1

DIV14 = assay: as above; conditions: P. falciparum in erythrocytes, SYBR Green DNA, 72 h; series mostly up to 28.7 µM
Summary of the method: as §1

DIV17 = assay: as above; conditions: P. falciparum in erythrocytes, SYBR Green DNA, 72 h; series mostly up to 28.7 µM
Summary of the method: as §1

ICS = assay: as above; conditions: P. falciparum in erythrocytes, SYBR Green DNA, 72 h; series mostly up to 28.7 µM
Summary of the method: as §1

PAD = assay: as above; conditions: P. falciparum in erythrocytes, SYBR Green DNA, 72 h; series mostly up to 28.7 µM
Summary of the method: as §1

PC15 = assay: as above; conditions: P. falciparum in erythrocytes, SYBR Green DNA, 72 h; series mostly up to 28.7 µM
Summary of the method: as §1

PC49 = assay: as above; conditions: P. falciparum in erythrocytes, SYBR Green DNA, 72 h; series mostly up to 28.7 µM
Summary of the method: as §1

W2 = assay: as above; conditions: P. falciparum in erythrocytes, SYBR Green DNA, 72 h; series mostly up to 12.8 µM
Summary of the method: as §1

Measured: Potency
Note: nearly all actives have a fitted effect of over 60% in size.
Potency is the fitted concentration of half-maximal effect.

Sequence of Cytochrome P450 2D6 (Homo sapiens) (P10635 whole entry, looked up): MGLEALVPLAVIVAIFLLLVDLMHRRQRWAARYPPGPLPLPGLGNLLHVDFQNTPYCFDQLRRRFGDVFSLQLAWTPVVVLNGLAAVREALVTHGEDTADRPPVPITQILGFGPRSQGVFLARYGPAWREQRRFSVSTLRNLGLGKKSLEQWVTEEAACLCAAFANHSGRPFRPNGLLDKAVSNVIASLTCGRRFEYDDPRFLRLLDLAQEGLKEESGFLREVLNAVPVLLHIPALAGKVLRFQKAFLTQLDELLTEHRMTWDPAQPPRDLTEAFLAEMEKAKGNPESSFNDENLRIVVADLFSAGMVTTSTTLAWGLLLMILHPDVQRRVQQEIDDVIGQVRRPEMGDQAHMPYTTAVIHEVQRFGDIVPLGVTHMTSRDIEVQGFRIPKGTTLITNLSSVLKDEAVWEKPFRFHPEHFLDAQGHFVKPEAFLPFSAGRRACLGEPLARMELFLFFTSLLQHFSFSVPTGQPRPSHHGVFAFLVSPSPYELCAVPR

CC[C@@H]1[C@@H]2C[C@H]3[C@H]4N(C)c5ccccc5[C@@]45C[C@@H]([C@@H]2[C@@H]5O)N3[C@H]1O
active: [1] 3980 nM
inactive: CP260 | CP265 | CP268 | CP325 | CP335 | JCK | PC26 | SC27B

CNC[C@H](O)c1ccc(O)cc1
inactive: [1] | 7G8 | CP215 | CP237 | CP260 | CP265 | CP268 | CP325 | CP335 | DIV14 | DIV17 | ICS | JCK | PAD | PC15 | PC26 | PC49 | SC27B | W2

C[C@H](NC(C)(C)C)C(=O)c1cccc(Cl)c1
inactive: CP215 | CP260 | CP268 | CP325 | DIV14 | JCK | PAD | PC15 | PC26 | PC49 | SC27B

C[C@@]12CC[C@H]3[C@@H](CC[C@@H]4C[C@H]5S[C@H]5C[C@]43C)[C@H]1CC[C@H]2O
inactive: CP215 | CP237 | CP260 | CP265 | CP268 | CP325 | CP335 | DIV14 | DIV17 | JCK | PAD | PC15 | PC26 | PC49 | SC27B

CS(=N)(=O)CC[C@@H](N)C(=O)O (stereo partly specified)
inactive: [1]

CN1Cc2c(ccc3c2OCO3)[C@@H]2[C@@H](O)Cc3cc4c(cc3[C@@H]21)OCO4
active: [1] 199 nM and 79.4 nM

COc1cc2c(cc1O)[C@H]1Cc3ccc(OC)c(O)c3CN1CC2
active: [1] 31.6 nM

CCN(CC)C(=O)N[C@@H]1C[C@H]2c3cccc4[nH]cc(c34)C[C@@H]2N(C)C1
active: [1] 15.8 nM

CC(C)N(CC[C@@](C(N)=O)(c1ccccc1)c1ccccn1)C(C)C
inactive: 7G8 | CP215 | CP237 | CP260 | CP265 | CP268 | CP325 | CP335 | DIV14 | DIV17 | ICS | JCK | PAD | PC15 | PC26 | PC49 | SC27B

CCN[C@]1(c2cccs2)CCCCC1=O
inactive: 7G8 | CP215 | CP260 | CP265 | CP268 | CP325 | CP335 | DIV14 | DIV17 | ICS | JCK | PAD | PC15 | PC26 | PC49 | SC27B

CN1[C@@H](C[C@@H](O)c2ccccc2)CCC[C@@H]1C[C@H](O)c1ccccc1
active: [1] 631 nM

CC(=O)OCC(=O)[C@@H]1CC[C@H]2[C@H]3CC[C@H]4C[C@@H](O)CC[C@]4(C)[C@@H]3C(=O)C[C@@]12C
inactive: 7G8 | CP215 | CP237 | CP265 | CP268 | CP325 | CP335 | DIV14 | DIV17 | ICS | JCK | PAD | PC15 | PC26 | PC49 | SC27B | W2

C#CCN(C)[C@@H](C)Cc1ccccc1
inactive: 7G8 | CP215 | CP237 | CP265 | CP268 | CP325 | CP335 | DIV17 | ICS | JCK | PAD | PC15 | PC26 | PC49 | SC27B | W2

CC[C@H]1CN2CC[C@@H]1C[C@H]2[C@@H](O)c1ccnc2ccc(OC)cc12
active: [1] 3160 nM

CC[C@]1(c2cccc(O)c2)CCCCN(C)C1
active: CP237 3.16 µM | W2 3.22 µM
inactive: 7G8 | CP260 | ICS | JCK | PC49

NCC[C@H](O)C(=O)N[C@H]1C[C@@H](N)[C@@H](O[C@H]2O[C@@H](CN)[C@@H](O)[C@@H](O)[C@@H]2N)[C@@H](O[C@H]2O[C@@H](CO)[C@@H](O)[C@@H]2O)[C@@H]1O
inactive: 7G8 | CP215 | CP237 | CP260 | CP265 | CP268 | CP325 | CP335 | DIV14 | DIV17 | ICS | JCK | PAD | PC15 | PC26 | PC49 | SC27B | W2

COc1ccc2c(c1OC)CN1CCc3cc4c(cc3[C@H]1C2)OCO4
active: [1] 63.1 nM | 7G8 3.55 µM | CP215 2.03 µM | DIV14 2.56 µM | DIV17 4.55 µM | PAD 3.16 µM | W2 2.28 µM

C[C@@H]1O[C@H](O[C@@H]2C=C3CC[C@H]4[C@@H](CC[C@]5(C)[C@@H](c6ccc(=O)oc6)CC[C@]45O)[C@@]3(C)CC2)[C@@H](O)[C@H](O)[C@@H]1O
inactive: 7G8 | CP215 | CP237 | CP260 | CP265 | CP268 | CP325 | CP335 | DIV14 | DIV17 | ICS | JCK | PAD | PC49 | SC27B | W2

COc1cc2c(cc1O)C[C@H]1c3c(cc(O)c(OC)c3-2)CCN1C
active: [1] 7940 nM

CN[C@@H](C)[C@H]1CC[C@@H](N)[C@@H](O[C@@H]2[C@@H](O)[C@@H](O[C@H]3OC[C@@](C)(O)[C@@H](NC)[C@@H]3O)[C@H](N)C[C@@H]2N)O1 (tested in a mixture with another compound)
inactive: 7G8 | CP237 | CP260 | CP265 | CP268 | CP325 | CP335 | DIV14 | DIV17 | ICS | JCK | PAD | PC15 | PC26 | PC49 | SC27B | W2

CN1C[C@H](CO)C=C2c3cccc4[nH]cc(c34)C[C@@H]21
active: [1] 126 nM

C[N+]1([O-])[C@@H]2CC[C@H]1CC(OC(=O)[C@@H](CO)c1ccccc1)C2 (stereo partly specified)
inactive: 7G8 | CP215 | CP237 | CP260 | CP265 | CP268 | CP325 | CP335 | DIV14 | DIV17 | ICS | JCK | PAD | PC15 | PC26 | PC49 | SC27B | W2
